SMILES strings stand for the structures. The panel holds about 83,000 compounds, 20% with a hit somewhere; the sample as a whole holds those more often.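 Each cell line was grown in a 96-well plate and treated with one concentration of compound for 48 hours. Values below 10 were considered active.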 Values without a mark were called inactive. Active and inactive are the calls of the source.

The values that follow come from PubChem BioAssay (NCI).

Among the test systems are NCI-H23 lung; NCI-H226 lung; NCI-H322M lung; HOP-62 NSCLC; NCI-H460 lung; HOP-92 NSCLC; NCI-H522 lung; A549/ATCC NSCLC; 786-0 renal; COLO 205 colon; DU-145 prostate; K-562 leukemia; MALME-3M melanoma; MDA-MB-231 breast; RXF 393 renal; SF-268 CNS; SF-295 CNS; SF-539 CNS; UACC-257 melanoma; M14 melanoma.
Assay in all cases: NCI-60 one-dose screen, 48 h (100 = growth as untreated, 0 = no growth, -100 = all killed)
Common to all, as to details: 10 µM unless noted

As to `O=C(/C=C1\C(=O)N(Cc2ccccc2)c2ccccc21)c1cc2ccccc2oc1=O`, the growth was 89.4% with NCI-H23 lung; 74.2% in the test with NCI-H226 lung; 93.9% in the test with NCI-H322M lung; 102% in the test on HOP-62 NSCLC; 103% with NCI-H460 lung; 87.9% with HOP-92 NSCLC. Moreover, the growth with NCI-H522 lung was 35.4%; with A549/ATCC NSCLC, 104%; in the test on 786-0 renal, 100%; in the test on COLO 205 colon, 28.6%; with DU-145 prostate, 104%; with K-562 leukemia it was 1.52% (active). The growth with MALME-3M melanoma is 68.9%; with MDA-MB-231 breast, 81%; in the test with RXF 393 renal, 86.1%; in the test with SF-268 CNS, 95.6%; in the test with SF-295 CNS, 104%; with SF-539 CNS, 98.9%. The growth was 107% with UACC-257 melanoma and 85.1% with M14 melanoma.
Consider `CC1=C(C(=O)Nc2ccccc2)C(c2cccc3ccccc23)n2c(nc3ccccc32)N1` (stereo not given), for which the growth is 76.7% in the test with NCI-H23 lung; -39.8% (active) in the test with NCI-H226 lung; 44% with NCI-H322M lung; -61.9% (active) in the test with HOP-62 NSCLC; 27.6% with NCI-H460 lung; 1.76% (active) in the test with HOP-92 NSCLC. In addition, the growth in the test on NCI-H522 lung was 63.6%; with A549/ATCC NSCLC it was 28.2%; with 786-0 renal, 6.29% (active); in the test on COLO 205 colon it was 95.2%; with DU-145 prostate, 29%; in the test with K-562 leukemia it was 82.9%. Also, the growth is 43.8% in the test on MALME-3M melanoma; 53.8% in the test on MDA-MB-231 breast; 13.9% with RXF 393 renal; 19.8% in the test with SF-268 CNS; 32.2% in the test on SF-295 CNS; 43.8% in the test on SF-539 CNS. Besides, the figures for the growth with UACC-257 melanoma and in the test with M14 melanoma were 45.1% and 65.7%, respectively.
As to `O=c1[nH]c2ccccc2cc1CSc1ccccc1Nc1nccc(-c2ccc3c(c2)OCO3)n1`, the growth in the test on NCI-H23 lung was 85.5%; with NCI-H226 lung, 49.7%; in the test with NCI-H322M lung, 87.7%; in the test with HOP-62 NSCLC it was 40.6%; in the test with NCI-H460 lung, 76.7%; in the test with HOP-92 NSCLC it was 71.7%. The growth in the test on NCI-H522 lung was 34.8%; with A549/ATCC NSCLC, 82.4%; in the test with 786-0 renal, 64.7%; with COLO 205 colon, 84.9%; with DU-145 prostate, 85.1%; with K-562 leukemia, 87.6%. Also, the growth was 80.2% with MALME-3M melanoma; 85.4% with MDA-MB-231 breast; 81.5% in the test on RXF 393 renal; 63.2% with SF-268 CNS; 75.3% in the test with SF-295 CNS; 63.9% with SF-539 CNS. For the same compound, the growth in the test with UACC-257 melanoma is 94.4%; in the test with M14 melanoma, 89.3%.
As to `Cc1ccc(C(=O)C[n+]2cccc3c4ccccc4ccc32)cc1`, the growth is 27.4% in the test on NCI-H23 lung; 36.3% in the test with NCI-H226 lung; 43.3% with NCI-H322M lung; 36.1% in the test on HOP-62 NSCLC; 4.31% (active) in the test with NCI-H460 lung; -8.04% (active) with HOP-92 NSCLC. Moreover, the growth in the test on NCI-H522 lung is 22.1%; with A549/ATCC NSCLC, 23.8%; in the test with 786-0 renal it was 34.4%; in the test with COLO 205 colon, 5.75% (active); in the test with DU-145 prostate, 35.7%; in the test with K-562 leukemia, 8.04% (active). Moreover, the growth in the test with MALME-3M melanoma is 10.4%; in the test with MDA-MB-231 breast it was 24.2%; in the test with RXF 393 renal, 5.94% (active); with SF-268 CNS, 42.8%; in the test on SF-295 CNS, 23.4%; in the test with SF-539 CNS it was 25.5%. Moreover, the results for the growth in the test with UACC-257 melanoma and in the test on M14 melanoma were 5.16% (active) and 17.6%, respectively.
For the compound `O=C(Nc1nc2ccc([N+](=O)[O-])cc2s1)Nc1ccccc1F`, the growth is 6.62% (active) in the test with NCI-H23 lung; 10.9% in the test with NCI-H226 lung; 8.1% (active) in the test on NCI-H322M lung; 6.89% (active) with HOP-62 NSCLC; 2.96% (active) in the test on NCI-H460 lung; -3.78% (active) with HOP-92 NSCLC. Further, the growth was -16.6% (active) with NCI-H522 lung; 12.2% with A549/ATCC NSCLC; 7.95% (active) with 786-0 renal; 21.9% with COLO 205 colon; 25.8% with DU-145 prostate; 7.7% (active) in the test on K-562 leukemia. The growth was -2.16% (active) in the test on MALME-3M melanoma; 4.62% (active) in the test on MDA-MB-231 breast; 5.7% (active) in the test with RXF 393 renal; 29.5% in the test with SF-268 CNS; 3% (active) with SF-295 CNS; -8.34% (active) with SF-539 CNS. Also, the growth in the test on UACC-257 melanoma is -4.98% (active); with M14 melanoma, 16.5%.
For the compound `COc1ccc2[nH]cc(-c3cc4nc(-c5cn(C)c6ncc(Br)cc56)cc(N)n4n3)c2c1`, the growth was -76.7% (active) with NCI-H23 lung; -31.6% (active) in the test with NCI-H226 lung; -47.5% (active) with NCI-H322M lung; -50.2% (active) in the test with HOP-62 NSCLC; -51.3% (active) with NCI-H460 lung; -79.2% (active) with HOP-92 NSCLC. Besides, the growth with NCI-H522 lung was -64.9% (active); in the test with A549/ATCC NSCLC, -69.8% (active); in the test on 786-0 renal, -95% (active); in the test with COLO 205 colon, -75.5% (active); with DU-145 prostate it was -70.7% (active); with K-562 leukemia, -27.4% (active). Besides, the growth in the test on MALME-3M melanoma was -87% (active); in the test with MDA-MB-231 breast, -83.8% (active); in the test on RXF 393 renal, -77.2% (active); in the test with SF-268 CNS it was -44% (active); in the test with SF-295 CNS, -77.4% (active); in the test on SF-539 CNS it was -95.4% (active). The growth is -82.3% (active) in the test on UACC-257 melanoma and -85.2% (active) in the test on M14 melanoma.
Regarding `Cc1ccc(-c2cc(C(=O)N=Nc3c(O)[nH]c4ccc(F)cc34)c3ccccc3n2)cc1`, the growth is 15.1% in the test with NCI-H23 lung; 59% in the test with NCI-H226 lung; 44.4% in the test on NCI-H322M lung; 6.08% (active) with HOP-62 NSCLC; 1.25% (active) in the test with NCI-H460 lung; 104% in the test on HOP-92 NSCLC. Further, the growth is 25.5% in the test on NCI-H522 lung; 11.2% in the test with A549/ATCC NSCLC; 44% in the test with 786-0 renal; 73.9% with COLO 205 colon; 51.1% in the test with DU-145 prostate; 60.8% in the test with K-562 leukemia. The growth in the test on MALME-3M melanoma is 48.4%; in the test on MDA-MB-231 breast it was 11%; with RXF 393 renal it was 109%; with SF-268 CNS, 65.3%; with SF-295 CNS it was 98.7%; with SF-539 CNS, -39.7% (active). Moreover, the growth in the test with UACC-257 melanoma is 69%; with M14 melanoma, 79.6%.
Regarding `O=C(N/N=C/c1ccc(-c2cccc([N+](=O)[O-])c2)s1)c1[nH]c2ccc(Br)cc2c1-c1ccccc1`, the growth with NCI-H23 lung was 81.3%; with NCI-H226 lung, 94.8%; in the test on NCI-H322M lung, 99.2%; with HOP-62 NSCLC, 64.4%; in the test with NCI-H460 lung, 84.6%; with HOP-92 NSCLC, 94.4%. The growth in the test with NCI-H522 lung was 66.5%; with A549/ATCC NSCLC, 91.4%; in the test on 786-0 renal, 92.6%; with COLO 205 colon, 97.7%; with DU-145 prostate, 106%; in the test with K-562 leukemia, 92.7%. For the same compound, the growth with MALME-3M melanoma is 86.1%; in the test on MDA-MB-231 breast, 74.6%; with RXF 393 renal, 90.8%; in the test on SF-268 CNS it was 92.7%; in the test on SF-295 CNS, 103%; in the test on SF-539 CNS, 96.6%. Further, the values for the growth in the test with UACC-257 melanoma and in the test on M14 melanoma were 85.6% and 75.2%, respectively.
